Measured values taken from publication PMC4336329 (PLoS ONE, 2015).
Screen size: about 310,000 compounds; about 14,000 (4.5%) showed an effect of 50% or more. Effects have a minus sign here. The sample holds strong results, similar compounds and a random draw of the others, so the mix is not that of the screen.

target: human ether-à-go-go-related gene (hERG) potassium channel (human, UniProt Q12809); experiment: primary screen, population patch clamp on CHO cells stably expressing hERG; higher = less effect of the substance
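Further: peak tail current of the secondary pulse compared with the same well before compound.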

human ether-à-go-go-related gene (hERG) potassium channel, sequence (Q12809 whole entry, looked up): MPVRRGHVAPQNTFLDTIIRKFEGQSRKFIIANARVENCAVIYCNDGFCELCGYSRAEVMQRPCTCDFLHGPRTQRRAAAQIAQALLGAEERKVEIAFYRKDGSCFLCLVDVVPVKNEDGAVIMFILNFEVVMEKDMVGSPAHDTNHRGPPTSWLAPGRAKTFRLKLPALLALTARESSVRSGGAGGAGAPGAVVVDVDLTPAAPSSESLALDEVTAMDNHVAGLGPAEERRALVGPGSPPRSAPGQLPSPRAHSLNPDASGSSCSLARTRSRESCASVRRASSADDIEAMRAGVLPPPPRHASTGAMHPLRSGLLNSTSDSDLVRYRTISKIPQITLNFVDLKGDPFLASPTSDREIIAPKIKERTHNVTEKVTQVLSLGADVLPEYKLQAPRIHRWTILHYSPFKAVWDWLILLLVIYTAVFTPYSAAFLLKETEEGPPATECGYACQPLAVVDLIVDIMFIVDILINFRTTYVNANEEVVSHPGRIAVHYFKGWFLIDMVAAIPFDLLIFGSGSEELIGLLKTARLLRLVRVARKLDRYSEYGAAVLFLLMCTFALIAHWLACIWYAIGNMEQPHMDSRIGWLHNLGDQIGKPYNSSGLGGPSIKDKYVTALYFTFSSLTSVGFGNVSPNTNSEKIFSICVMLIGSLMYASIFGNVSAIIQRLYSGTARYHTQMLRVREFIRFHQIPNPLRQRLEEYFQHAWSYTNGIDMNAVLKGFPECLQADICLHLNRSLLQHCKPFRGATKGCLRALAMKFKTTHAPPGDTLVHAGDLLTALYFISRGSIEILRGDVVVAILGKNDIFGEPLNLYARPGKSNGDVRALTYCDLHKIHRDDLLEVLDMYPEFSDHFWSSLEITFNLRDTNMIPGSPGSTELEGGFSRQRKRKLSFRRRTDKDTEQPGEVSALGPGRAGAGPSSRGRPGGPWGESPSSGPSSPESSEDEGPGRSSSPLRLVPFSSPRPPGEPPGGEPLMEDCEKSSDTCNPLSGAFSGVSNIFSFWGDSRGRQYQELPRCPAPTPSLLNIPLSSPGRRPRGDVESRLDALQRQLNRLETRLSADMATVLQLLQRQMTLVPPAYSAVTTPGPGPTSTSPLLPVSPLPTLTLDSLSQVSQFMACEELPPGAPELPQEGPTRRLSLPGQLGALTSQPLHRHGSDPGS

| Structure (SMILES) | hERG current change (%, negative = inhibition) at 10uM [%] |
| --- | --- |
| CCC(C(=O)NC(C)(C)C)N(Cc1ccco1)C(=O)CNS(=O)(=O)c1ccc(OC)cc1 (stereo not shown) | 7.49 |
| Cc1cc(C)cc(OCC(O)CN2CCN(Cc3ccc4c(c3)OCO4)CC2)c1.Cl (stereo not shown) | -76 |
| C=CCNC(=O)CSc1n[nH]c(-c2cc(Cl)ccc2OC)n1 | 8.25 |
| Nc1ccc(-c2cc(N)n(-c3ccccc3)n2)cc1 | 0.669 |
| COc1ccc(C(=O)NCC(=O)OCC(=O)N2N=C(c3ccc(Cl)cc3)CC2c2ccco2)cc1OC (stereo not shown) | -5.57 |
| CCCc1c(O)nc(SCc2ccccc2)[nH]c1=O | 0.68 |
| Cc1ccc(NC(=S)N(CCN2CCCCC2)Cc2ccco2)cc1C | -80.3 |
| COc1cccc(NC(=S)N(CCCN2CCOCC2)C(C)c2cc3ccccc3o2)c1 (stereo not shown) | -44 |
| Cc1cc(NC(=O)COc2ccc(F)c(Cl)c2)no1 | 17.7 |
| CCc1ccc2[nH]c(=O)c(CN(Cc3ccccc3OC)Cc3nnnn3Cc3ccco3)cc2c1 | -14.3 |
| CC(C)Cn1c(N)c(C(=O)COC(=O)c2cc(-c3ccccc3)nc3ccccc23)c(=O)n(C)c1=O | -8.18 |
| CC(CC(=O)Nc1cccc(Cl)c1)c1ccccc1 (stereo not shown) | -6.32 |
| Cc1ccc(C(=O)O/N=C(\N)c2nonc2N)cc1 | -8.67 |
| O=C(CSc1nc(C2CC2)nc2sc3c(c12)CCCC3)NCc1ccco1 | -6.99 |
| Fc1ccc2c(c1)nnn2C1CCN(Cc2ccccc2)CC1 | -61.4 |
| O=C(COC(=O)CCC(=O)c1ccc(F)cc1)Nc1ccc2[nH]c(=O)[nH]c2c1 | -3.65 |
| O=C(NCc1ccc(Cl)s1)C1CCC(=O)N(CCc2ccccn2)C1 (stereo not shown) | -10.1 |
| COC(=O)c1sc(S(=O)(=O)NCc2cccs2)c(C(=O)OC)c1C | -19.1 |
| Cc1ccc(N2CC(C(=O)Nc3cccnc3)CC2=O)cc1 (stereo not shown) | -9.42 |
| COc1ccc(OCC(=O)Nc2ccc3c(c2)nc(CCN2CCCCC2)n3C)cc1 | -65.5 |
| CCOC(=O)c1ccc(N2C(=O)C3CC=C(C)CC3C2=O)cc1 (stereo not shown) | 7.74 |
| O=C(OC1Cn2c(=O)ccc(=O)n2C1)c1ccc([N+](=O)[O-])cc1 | -12.8 |

| Structure (SMILES) | hERG current change (%, negative = inhibition) at 10uM [%] |
| --- | --- |
| CCOC(=O)C1CCN(S(=O)(=O)c2ccc(NC(=O)OC)cc2)CC1 | -56.5 |
| COc1ccc(-c2cn[nH]c2-c2ccc(OC)cc2)cc1 | 8.51 |
| O=C(NCCC1=CCCCC1)C1CCN(c2nc3ccccc3o2)CC1 | -13.9 |
| COc1ccc(C(=O)Nc2nc3ccccc3s2)cc1 | 11.6 |
| Cc1ccccc1-n1c(Cn2c(=O)sc3ccccc32)nnc1SCC(=O)NCC1CCCO1 (stereo not shown) | -2.85 |
| COCCNc1nc2c(c(=O)n(Cc3ccccc3F)c(=O)n2C)n1C | -15.8 |
| CC(C)Cn1c(N)c(C(=O)COC(=O)c2ccc3ccccc3n2)c(=O)n(C)c1=O | -59.9 |
| CCC(=O)NC(=S)Nc1ccc(NC(=O)COc2ccc(Cl)cc2Cl)cc1 | 10.7 |
| N/C(=N\OS(=O)(=O)c1ccc2ccccc2c1)c1cccnc1 | 5.24 |
| Cc1cc(=O)c2cc(Br)ccc2n1CC(=O)NCc1ccccc1 | -12.8 |
| COCCn1c(=S)[nH]c2cc(C(=O)NCCCN3CCOCC3)ccc2c1=O | 8.93 |
| COc1ccc(-n2c(SCC(=O)NCCCN3CCCC3=O)nnc2C(C)N2CCCCC2)cc1 (stereo not shown) | 43.4 |
| CCc1ccc(C(=O)COC(=O)C2CCN(c3ccc(C(F)(F)F)cn3)CC2)cc1 | -18 |
| Fc1ccc(-c2cc(C(F)(F)F)nc(NCc3cccs3)n2)cc1 | 14.4 |
| COc1ccccc1CN1CCC(CNS(=O)(=O)c2cc(-c3onc(C)c3C)ccc2OC)CC1 | -76.7 |
| COC(=O)c1ccc(NC(=O)CCc2nnc3ccc(N4CCC5(CC4)OCCO5)nn23)cc1 | 10.1 |
| COc1cc(C(=O)N2CCN(C(=O)C3CC3)CC2)cc(OC)c1OC | 3.78 |
| COc1ccc2nc(SCc3cccc(C)c3)nc(C)c2c1 | -10.9 |
| Oc1c(Br)cc(/C=N/Nc2nncc3ccccc23)cc1Br | 27.8 |
| CCCn1c(N2CCN(C)CC2)nc2c1c(=O)[nH]c(=O)n2C | -13.5 |
| Cc1ccc(Nc2nnc(-c3ccncc3)s2)c(Br)c1 | -59.3 |
